# “And” between values parts separate entries of the source, which are not always exact repeats. Equal entries are not always repeated. Records with an inconclusive call do not appear. More than one record can exist for a structure, and the calls need not agree. The source made the active and inactive calls. Rule for the calls, unless noted: active = hit-call score of the fitted dose curve at least 0.9, where 1 is the maximum; inactive = score below 0.9.
# Assays:
# [1] = read-out: Pyruvate Dehydrogenase Kinase 4 (PDK4), PDK4 (gene 5166); assay: LTEA_HepaRG_PDK4: Life Technologies and Expression Analysis (LTEA) Assay for Pyruvate Dehydrogenase Kinase 4 (PDK4) using HepaRG (AID 2283525); details: mRNA level, 48 h; actives raise or lower the signal
# In short: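 In this multiplexed human HepaRG expression assay, cells are treated 48 h with test chemicals across an eight-point range starting at 100 uM. PDK4 mRNA changes, normalized to ACTB/GAPDH/POLR2A, are fitted in both directions relative to vehicle.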
# [2] = read-out: NAD(P)H dehydrogenase [quinone] 1 (NQO1), NQO1 (gene 1728); assay: LTEA_HepaRG_NQO1: Life Technologies and Expression Analysis (LTEA) Assay for NAD(P)H dehydrogenase [quinone] 1 (NQO1) using HepaRG (AID 2283526); details: mRNA level, 48 h; actives raise or lower the signal
# In short: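 Differentiated human HepaRG cells in serum-free induction medium, dosed in duplicate for 48 h at 8 half-log concentrations up to 100 uM in 0.5% DMSO. NQO1 mRNA by qRT-PCR normalized to ACTB, GAPDH, POLR2A; bidirectional fit versus DMSO baseline.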
# [3] = read-out: Nuclear factor erythroid 2-related factor 2 (Homo sapiens) (UniProt Q16236); assay: LTEA_HepaRG_NFE2L2: Life Technologies and Expression Analysis (LTEA) Assay for Nuclear factor erythroid 2-related factor 2 (NFE2L2) Transcription Factor using HepaRG (AID 2283527); details: mRNA level, 48 h; actives raise or lower the signal;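 for outcome: TaqMan qRT-PCR transcript level normalised to ACTB GAPDH and POLR2A housekeeping genes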
# In short: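 Transcript level of NFE2L2 is the read-out, measured by microfluidic TaqMan qRT-PCR and normalized to three housekeeping genes. Human HepaRG cultures received test chemical for 48 h at up to 100 uM in half-log steps. Gain or loss of signal is fitted relative to 0.5% DMSO.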
# [4] = read-out: succinate dehydrogenase complex iron sulfur subunit B (SDHB), SDHB (gene 6390); assay: LTEA_HepaRG_SDHB: Life Technologies and Expression Analysis (LTEA) Assay for succinate dehydrogenase complex iron sulfur subunit B (SDHB) using HepaRG (AID 2283528); details: mRNA level, 48 h; actives raise or lower the signal
# In short: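 HepaRG cells (~100,000/well, plated 48 h) exposed in duplicate for 48 h in serum-free induction medium to 8-point half-log series from 100 uM in 0.5% DMSO; mRNA by qRT-PCR normalised to ACTB, GAPDH, POLR2A; bidirectional fit versus DMSO.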
# [5] = read-out: Signal transducer and activator of transcription 3 (Homo sapiens) (UniProt P40763); assay: LTEA_HepaRG_STAT3: Life Technologies and Expression Analysis (LTEA) Assay for Signal transducer and activator of transcription (STAT3) using HepaRG (AID 2283529); details: mRNA level, 48 h; actives raise or lower the signal
# In short: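 Read-out is STAT3 mRNA level by qRT-PCR, normalized to three housekeeping genes, in human HepaRG liver cells treated for 48 h. Concentrations ran from 100 uM downward in half-log steps; curves were fitted for gain or loss relative to 0.5% DMSO.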
# [6] = read-out: solute carrier (SLCO1B1), SLCO1B1 (gene 10599); assay: LTEA_HepaRG_SLCO1B1: Life Technologies and Expression Analysis (LTEA) Assay for solute carrier (SLCO1B1) using HepaRG (AID 2283530); details: mRNA level, 48 h; actives raise or lower the signal
# In short: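 Differentiated human HepaRG cells, plated 48 h, switched to serum-free induction medium and exposed in duplicate for 48 h to 8 half-log concentrations (top 100 uM) in 0.5% DMSO. SLCO1B1 mRNA by TaqMan qRT-PCR, normalized to ACTB/GAPDH/POLR2A.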
# [7] = read-out: sulfotransferase 2A1 (SULT2A1), SULT2A1 (gene 6822); assay: LTEA_HepaRG_SULT2A1: Life Technologies and Expression Analysis (LTEA) Assay for sulfotransferase 2A1 (SULT2A1) using HepaRG (AID 2283531); details: mRNA level, 48 h; actives raise or lower the signal
# In short: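 Differentiated human HepaRG cells in serum-free induction medium were exposed for 48 h to eight half-log concentrations (top 100 uM, 0.5% DMSO). SULT2A1 mRNA was measured by qRT-PCR, normalized to ACTB, GAPDH and POLR2A, and fitted bidirectionally against DMSO.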
# [8] = read-out: Transforming Growth Factor (TGFA), TGFA (gene 7039); assay: LTEA_HepaRG_TGFA: Life Technologies and Expression Analysis (LTEA) Assay for Transforming Growth Factor (TGFA) using HepaRG (AID 2283532); details: mRNA level, 48 h; actives raise or lower the signal
# In short: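 HepaRG (human liver line), 48 h exposure, 8 conc. half-log down from 100 uM, 0.5% DMSO vehicle, duplicates; serum-free induction medium. TGFA mRNA by TaqMan qRT-PCR, ACTB/GAPDH/POLR2A normalization; gain/loss fit vs DMSO.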
# [9] = read-out: Transforming Growth Factor (TGFB1), TGFB1 (gene 7040); assay: LTEA_HepaRG_TGFB1: Life Technologies and Expression Analysis (LTEA) Assay for Transforming Growth Factor (TGFB1) Transporter using HepaRG (AID 2283533); details: mRNA level, 48 h; actives raise or lower the signal
# In short: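 Differentiated human HepaRG cells in serum-free induction medium were exposed in duplicate for 48 h to eight concentrations (top 100 uM, half-log steps, 0.5% DMSO). TGFB1 mRNA was quantified by qRT-PCR, normalized to ACTB, GAPDH, POLR2A, and fitted bidirectionally against DMSO.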
# [10] = read-out: TIMP1, TIMP1 (gene 7076); assay: LTEA_HepaRG_TIMP1: Life Technologies and Expression Analysis (LTEA) Assay for TIMP1 using HepaRG (AID 2283534); details: mRNA level, 48 h; actives raise or lower the signal;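 note: TaqMan qRT-PCR signal normalized to ACTB GAPDH and POLR2A housekeeping genes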
# In short: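 Differentiated human HepaRG cells in serum-free induction medium were exposed 48 h to chemicals (8 half-log concentrations, top 100 uM, 0.5% DMSO). TIMP1 mRNA was quantified by TaqMan qRT-PCR, normalized to ACTB/GAPDH/POLR2A; bidirectional fit versus DMSO.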
# [11] = read-out: Tumor necrosis factor receptor 1 (TNFRSF1A), TNFRSF1A (gene 7132); assay: LTEA_HepaRG_TNFRSF1A: Life Technologies and Expression Analysis (LTEA) Assay for Tumor necrosis factor receptor 1 (TNFRSF1A) using HepaRG (AID 2283535); details: mRNA level, 48 h; actives raise or lower the signal
# In short: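 Differentiated human HepaRG cells were exposed in duplicate for 48 h in serum-free induction medium to eight concentrations (top 100 uM, half-log steps, 0.5% DMSO). TNFRSF1A mRNA was quantified by qRT-PCR, normalized to ACTB, GAPDH and POLR2A, then fitted bidirectionally against DMSO.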
# [12] = read-out: Thyroid Hormone Responsive (THRSP), THRSP (gene 7069); assay: LTEA_HepaRG_THRSP: Life Technologies and Expression Analysis (LTEA) Assay for Thyroid Hormone Responsive (THRSP) using HepaRG (AID 2283536); details: mRNA level, 48 h; actives raise or lower the signal
# In short: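 mRNA induction or loss relative to 0.5% DMSO vehicle was fitted bidirectionally across an eight-point curve whose highest exposure was 100 uM. Human HepaRG liver cells received chemicals in duplicate over 48 h before RNA extraction.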
# [13] = read-out: Cellular tumor antigen p53 (Homo sapiens) (UniProt P04637); assay: LTEA_HepaRG_TP53: Life Technologies and Expression Analysis (LTEA) Assay for Tumor Protein P53 (TP53) using HepaRG (AID 2283537); details: mRNA level, 48 h; actives raise or lower the signal
# In short: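 Differentiated HepaRG cells in serum-free induction medium exposed 48 h in duplicate to 8 half-log concentrations, top 100 uM, 0.5% DMSO. TP53 mRNA by TaqMan qRT-PCR (Fluidigm), normalized to ACTB, GAPDH, POLR2A; fitted bidirectionally versus DMSO.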
# [14] = read-out: UDP glucuronosyltransferase (UGT1A1), UGT1A1 (gene 54658); assay: LTEA_HepaRG_UGT1A1: Life Technologies and Expression Analysis (LTEA) Assay for UDP glucuronosyltransferase (UGT1A1) using HepaRG (AID 2283538); details: mRNA level, 48 h; actives raise or lower the signal
# In short: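 HepaRG cells, 0.5% DMSO vehicle, 48 h exposure in serum-free induction medium to 8-point half-log series topping at 100 uM, in duplicate. UGT1A1 mRNA by Fluidigm qRT-PCR, normalized to ACTB/GAPDH/POLR2A; bidirectional fit versus DMSO.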
# [15] = read-out: UDP glucuronosyltransferase (UGT1A6), UGT1A6 (gene 54578); assay: LTEA_HepaRG_UGT1A6: Life Technologies and Expression Analysis (LTEA) Assay for UDP glucuronosyltransferase (UGT1A6) using HepaRG (AID 2283539); details: mRNA level, 48 h; actives raise or lower the signal
# In short: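 Human HepaRG cells were dosed for 48 h in serum-free induction medium with 0.5% DMSO vehicle, eight-point half-log series from 100 uM, in duplicate. UGT1A6 mRNA was measured by qRT-PCR, normalized to ACTB, GAPDH, POLR2A, and fitted bidirectionally against DMSO.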
# [16] = read-out: X-box binding protein 1 (XBP1), XBP1 (gene 7494); assay: LTEA_HepaRG_XBP1: Life Technologies and Expression Analysis (LTEA) Assay for X-box binding protein 1 (XBP1) using HepaRG (AID 2283540); details: mRNA level, 48 h; actives raise or lower the signal
# In short: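 Differentiated human HepaRG cells in serum-free induction medium were exposed in duplicate for 48 h to eight half-log concentrations up to 100 uM in 0.5% DMSO. XBP1 mRNA was quantified by qRT-PCR, normalised to ACTB, GAPDH and POLR2A, with bidirectional fitting against DMSO.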
# [17] = LTEA_HepaRG_LDH_cytotoxicity: Cytotoxicity Assessment in the Life Technologies and Expression Analysis (LTEA) Assay (AID 2283563; active = hit-call score of the fitted dose curve at least 0.9, where 1 is the maximum;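 for AC50: LDH activity released into spent culture medium as a marker of cell death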)
# In short: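 Differentiated human HepaRG cells, plated 48 h beforehand, were switched to serum-free induction medium and exposed for 48 h to eight half-log concentrations (top 100 uM) in 0.5% DMSO. LDH was measured in spent medium; activity was fitted relative to DMSO vehicle.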
# [18] = ATG_XTT_Cytotoxicity: Cytotoxicity Assessment in the Attagene TRANS-FACTORIAL HepG2 Assay (AID 2283584; active = hit-call score of the fitted dose curve at least 0.9, where 1 is the maximum)
# In short: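 HepG2 human liver cells, transiently transfected with multiple GAL4-UAS reporter units, were dosed and read at 24 h by XTT as cell number. Loss of signal was fitted relative to DMSO negative control baseline.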
# [19] = target: Cellular tumor antigen p53 (Homo sapiens) (UniProt P04637); assay: TOX21_p53_BLA_p2_ratio: Tox21 HCT-116 p53 Agonism Beta-lactamase Assay, Ratio, Phase 2 (AID 2283592; active = hit-call score of the fitted dose curve at least 0.9, where 1 is the maximum)
# In short: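 HCT116 cells carrying a p53-responsive beta-lactamase reporter were plated, incubated 5 h at 37C, then dosed with compounds in DMSO (217-fold dilution) for 16 h. CCF4-AM substrate was added for 2 h at room temperature; the 460/530 nm emission ratio gave gain-of-signal activity relative to DMSO.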
# [20] = TOX21_p53_BLA_p2_viability: Viability Assessment in the Tox21 HCT-116 p53 Agonism Beta-lactamase Assay, Phase 2 (AID 2283591; active = hit-call score of the fitted dose curve at least 0.9, where 1 is the maximum;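 note: compound exposure lasted 16 h at 37 °C; actives lower the ATP signal meaning cytotoxicity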)
# In short: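 Cytotoxicity readout: CellTiter-Glo ATP luminescence, 30 min at room temperature, after the beta-lactamase read. Cells were HCT116 exposed 16 h at 37C to compounds pin-transferred at 217-fold dilution from DMSO stocks.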
# Cellular tumor antigen p53 (Homo sapiens), sequence (P04637 whole entry, looked up): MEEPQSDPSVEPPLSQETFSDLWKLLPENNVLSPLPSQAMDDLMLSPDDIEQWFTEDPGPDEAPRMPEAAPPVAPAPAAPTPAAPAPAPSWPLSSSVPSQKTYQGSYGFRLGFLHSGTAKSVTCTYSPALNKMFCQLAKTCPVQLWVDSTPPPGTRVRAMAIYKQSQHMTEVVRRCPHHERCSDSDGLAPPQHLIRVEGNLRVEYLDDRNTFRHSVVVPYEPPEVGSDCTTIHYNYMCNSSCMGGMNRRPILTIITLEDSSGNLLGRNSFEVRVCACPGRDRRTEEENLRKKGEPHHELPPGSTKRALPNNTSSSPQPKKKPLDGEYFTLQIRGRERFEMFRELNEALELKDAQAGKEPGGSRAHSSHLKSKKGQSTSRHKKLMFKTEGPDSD
# Nuclear factor erythroid 2-related factor 2 (Homo sapiens), sequence (Q16236 whole entry, looked up): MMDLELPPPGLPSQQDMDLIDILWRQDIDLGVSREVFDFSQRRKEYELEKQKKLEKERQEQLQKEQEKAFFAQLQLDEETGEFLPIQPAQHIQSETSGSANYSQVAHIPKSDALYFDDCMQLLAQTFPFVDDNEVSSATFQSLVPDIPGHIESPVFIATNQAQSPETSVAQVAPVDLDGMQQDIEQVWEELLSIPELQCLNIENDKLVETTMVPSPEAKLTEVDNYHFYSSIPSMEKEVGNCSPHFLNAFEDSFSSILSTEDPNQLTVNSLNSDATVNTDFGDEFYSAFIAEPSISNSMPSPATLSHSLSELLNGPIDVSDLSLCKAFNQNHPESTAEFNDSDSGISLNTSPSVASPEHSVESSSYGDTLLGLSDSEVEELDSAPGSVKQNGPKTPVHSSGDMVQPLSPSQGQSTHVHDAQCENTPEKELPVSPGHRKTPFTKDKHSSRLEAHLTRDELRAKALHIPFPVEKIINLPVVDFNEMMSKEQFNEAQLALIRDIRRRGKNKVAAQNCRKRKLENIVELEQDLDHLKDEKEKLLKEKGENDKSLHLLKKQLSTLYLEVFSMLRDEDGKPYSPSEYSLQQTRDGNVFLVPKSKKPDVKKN
# Signal transducer and activator of transcription 3 (Homo sapiens), sequence (P40763 whole entry, looked up): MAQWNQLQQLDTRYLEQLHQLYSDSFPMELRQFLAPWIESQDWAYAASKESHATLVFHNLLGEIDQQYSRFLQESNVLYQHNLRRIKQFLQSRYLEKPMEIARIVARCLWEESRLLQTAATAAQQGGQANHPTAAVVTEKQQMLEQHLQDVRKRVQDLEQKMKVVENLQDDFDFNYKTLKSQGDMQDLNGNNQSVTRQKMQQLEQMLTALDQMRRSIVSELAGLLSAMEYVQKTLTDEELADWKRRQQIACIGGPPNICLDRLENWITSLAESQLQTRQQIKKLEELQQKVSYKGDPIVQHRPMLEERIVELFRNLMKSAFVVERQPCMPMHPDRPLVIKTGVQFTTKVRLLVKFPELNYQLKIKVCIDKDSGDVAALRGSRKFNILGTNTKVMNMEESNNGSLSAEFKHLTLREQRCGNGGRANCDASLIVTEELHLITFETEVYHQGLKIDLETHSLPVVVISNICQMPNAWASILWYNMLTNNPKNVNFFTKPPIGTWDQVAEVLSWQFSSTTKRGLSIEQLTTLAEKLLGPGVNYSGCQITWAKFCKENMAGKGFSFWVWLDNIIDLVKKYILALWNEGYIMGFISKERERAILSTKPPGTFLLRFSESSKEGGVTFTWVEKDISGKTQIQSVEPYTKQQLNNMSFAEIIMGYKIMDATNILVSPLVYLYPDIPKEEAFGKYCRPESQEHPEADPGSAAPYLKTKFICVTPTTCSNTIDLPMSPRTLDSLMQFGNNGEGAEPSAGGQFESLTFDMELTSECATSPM
structure (smiles),measurement,setting,value
O=S(=O)(O)C(F)(F)C(F)(F)C(F)(F)C(F)(F)C(F)(F)C(F)(F)F,AC50,[1],35.2 µM (active)
same,outcome,[2],inactive
same,AC50,[3],0.979 µM (active)
same,AC50,[4],8.54 µM (active)
same,outcome,[5],inactive
same,outcome,[6],inactive
same,outcome,[7],inactive
same,outcome,[8],inactive
same,outcome,[9],inactive
same,outcome,[10],inactive
same,outcome,[11],inactive
same,outcome,[12],inactive
same,outcome,[13],inactive
same,AC50,[14],38.6 µM (active)
same,outcome,[15],inactive
same,outcome,[16],inactive
same,outcome,[17],inactive
same,outcome,[18],inactive
same,outcome,[19],inactive
ClC(Cl)=C(c1ccc(Cl)cc1)c1ccc(Cl)cc1,outcome,[2],inactive
same,outcome,[3],inactive
same,outcome,[5],inactive
same,outcome,[6],inactive
same,AC50,[7],12 µM (active)
same,outcome,[8],inactive
same,outcome,[9],inactive
same,outcome,[10],inactive
same,outcome,[11],inactive
same,AC50,[12],77.6 µM (active)
same,outcome,[13],inactive
same,AC50,[14],13.1 µM (active)
same,outcome,[15],inactive
same,outcome,[16],inactive
same,outcome,[17],inactive
same,outcome,[18],inactive
same,AC50,[20],55.6 µM (active)
same,outcome,[20],inactive
same,AC50,[19],87.7 µM (active)
same,outcome,[19],inactive
Clc1ccc(C(c2ccccc2Cl)C(Cl)(Cl)Cl)cc1 (stereo not drawn),outcome,[1],inactive
same,outcome,[2],inactive
same,outcome,[3],inactive
same,outcome,[5],inactive
same,outcome,[6],inactive
same,outcome,[7],inactive
same,outcome,[8],inactive
same,outcome,[9],inactive
same,outcome,[10],inactive
same,outcome,[11],inactive
same,AC50,[12],55.8 µM (active)
same,outcome,[13],inactive
same,AC50,[14],0.818 µM (active)
same,outcome,[15],inactive
same,outcome,[16],inactive
same,AC50,[17],77.5 µM (active)
same,outcome,[18],inactive
same,AC50,[20],32.5 µM (active) and 55.2 µM (active)
same,AC50,[19],47.2 µM (active) and 74.1 µM (active)

# Reference: PubChem BioAssay (EPA / NIEHS)
